Only some compounds are listed: those with a hit (about 4.5% of all), similar ones and a draw of the others.
Jurkat NFkB inh: lowers PMA/ionomycin-induced NF-kB signal in Jurkat cells | PMA/ionomycin-induced NF-kB luciferase reporter, luminescence | inhibition, % at 4 µM | 330,000 tested, 0.53% active | AID 435003; in the data active means inhibition above about 50%
Beta apoptosis: blocks beta cell apoptosis. INS-1E cytokine-induced death, ATP luminescence, 48 h; percent of positive-control rescue, neutral wells zero. AID 435005. protection from apoptosis, % (concentration not given with the values). 300,000 tested, 0.8% active;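 active means Every replicate reaches about 75%, or at least half do and their mean reaches it too, limit read from the data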;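 further: 0% = cytokine-treated negative control wells and 100% = positive control rescue; higher means more ATP so stronger rescue from cytokine killing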
CSC inhib: blocks cancer stem cells. cancer stem cell-like cells viability, luminescence. inhibition, % at 7.5 µM. 300,000 tested, 1.1% active; in the data active means inhibition above about 75%; tested in HMLE shEcad cells
697 NFkB inh: lowers PMA/ionomycin-induced NF-kB signal in 697 B cells. 697 B-cell NF-kB luciferase reporter, 16 h. inhibition, % at 4 µM. 330,000 tested, 0.33% active. AID 435022; in the data active means inhibition above about 35%
Mdm2-MdmX inh: human Mdm2/MdmX binding inhibition. O15151+Q00987. SaOS-2 split-luciferase Mdm2/MdmX complementation, luminescence. inhibition, % at 8 µM. 330,000 tested, 3% active. AID 485346;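 active means inhibition of at least 50% at 8 µM in the primary screen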
Target sequence (O15151 whole entry, looked up): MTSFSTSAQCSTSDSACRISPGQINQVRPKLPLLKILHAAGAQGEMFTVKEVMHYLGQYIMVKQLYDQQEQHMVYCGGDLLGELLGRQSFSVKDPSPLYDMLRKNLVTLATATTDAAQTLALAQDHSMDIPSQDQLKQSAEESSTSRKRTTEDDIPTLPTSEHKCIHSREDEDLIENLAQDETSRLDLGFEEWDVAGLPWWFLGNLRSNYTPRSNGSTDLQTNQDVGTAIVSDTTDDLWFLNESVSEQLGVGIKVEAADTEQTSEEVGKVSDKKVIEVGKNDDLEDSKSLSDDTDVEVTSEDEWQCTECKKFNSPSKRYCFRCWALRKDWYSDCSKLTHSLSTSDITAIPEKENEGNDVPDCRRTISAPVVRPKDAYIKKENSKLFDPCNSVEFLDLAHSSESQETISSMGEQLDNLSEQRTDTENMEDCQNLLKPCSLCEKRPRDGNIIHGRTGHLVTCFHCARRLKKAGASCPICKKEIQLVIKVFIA
Target sequence (Q00987 whole entry, looked up): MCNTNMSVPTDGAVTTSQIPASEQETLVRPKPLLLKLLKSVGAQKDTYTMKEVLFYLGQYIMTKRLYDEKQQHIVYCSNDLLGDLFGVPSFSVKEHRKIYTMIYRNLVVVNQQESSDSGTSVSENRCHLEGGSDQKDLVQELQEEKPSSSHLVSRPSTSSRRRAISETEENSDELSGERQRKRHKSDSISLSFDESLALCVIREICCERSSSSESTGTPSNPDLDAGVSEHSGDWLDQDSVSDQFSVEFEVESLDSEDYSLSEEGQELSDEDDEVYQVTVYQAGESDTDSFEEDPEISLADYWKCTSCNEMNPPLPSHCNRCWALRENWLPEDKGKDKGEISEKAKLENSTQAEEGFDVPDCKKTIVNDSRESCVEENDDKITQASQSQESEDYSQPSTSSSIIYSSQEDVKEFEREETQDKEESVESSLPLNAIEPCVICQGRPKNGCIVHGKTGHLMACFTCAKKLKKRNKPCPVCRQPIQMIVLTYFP
Gli-Sufu antag: blocks Gli-Sufu signaling in a luciferase reporter; inhibition, % at 5 µM; Sufu-KO-LIGHT fibroblasts, Gli luciferase reporter luminescence; 340,000 tested, 0.74% active;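 active means inhibition above about 55%, limit read from the data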;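 further: 0% = DMSO-treated cells and 100% = wells with medium but no cells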
Gli antag conf: Gli-SUFU antagonism confirmation, single concentration. 2,500 tested, 40% active. AID 602428. shares compounds with Gli-Sufu antag. inhibition, % at 5 µM. Sufu-KO-LIGHT cells, Gli luciferase reporter, luminescence;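 active means mean inhibition at 5 µM reaching about 45%, limit read from the data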;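 further: plate controls were DMSO-treated cells for no effect and wells lacking cells for full effect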
SufuKO cytotox: cytotoxicity counter-screen for Gli-SUFU antagonists. cytotoxicity, % at 5 µM. Sufu-KO-LIGHT cells cytotoxicity, ATP luminescence. AID 651994. shares compounds with Gli-Sufu antag. 2,500 tested, 32% active;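 active means mean cytotoxicity at 5 µM above about 25%, limit read from the data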;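 further: cells exposed to compound overnight for roughly 16 to 18 hours; plate controls were DMSO wells with cells for no effect and medium without cells for full effect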
Wnt3a cs: inhibits Wnt3a reporter, counter-screen for Gli-SUFU antagonists. AID 651995. shares compounds with Gli-Sufu antag. Wnt-LIGHT cells, Wnt3a-driven luciferase reporter, luminescence. 2,500 tested, 20% active. inhibition, % at 6.25 µM;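 active means mean inhibition above about 25%, limit read from the data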
* marks the source's active call; other numbers are inactive results; . = no result given.

SMILES | Jurkat NFkB inh | Beta apoptosis | CSC inhib | 697 NFkB inh | Mdm2-MdmX inh | Gli-Sufu antag | Gli antag conf | SufuKO cytotox | Wnt3a cs
CCc1ccc2c(CN3CCN(S(=O)(=O)c4ccccc4F)CC3)cc(=O)oc2c1 | 2 | -3 | -5 | 14 | 18 | 56* | 14 | 0 | -15
CCn1c(O)c(N=NC(=O)c2ccc(CSc3nncn3C)cc2)c2ccccc21 | 7 | 2 | -21 | 17 | 27 | 4 | . | . | .
CCCCCCCC[n+]1c(C)n(-c2ccccc2)c2ccc(NC(C)=O)cc21 | 11 | 102* | -2 | -49 | -6 | 76* | 78* | 31* | 9
CCCC(=O)NC1CCc2cc(OC)c(OC)c(OC)c2-c2ccc(OC)c(=O)cc21 (stereo not given) | . | . | . | . | . | 56* | 58* | 64* | -2
O=C(O)CCCN1C(=O)/C(=C\c2ccccc2OCc2ccccc2)SC1=S | 1 | -7 | 12 | 23 | 5 | 4 | . | . | .
COc1cccc(CN(C)C(=O)c2cccc(S(=O)(=O)N3CCN(c4ccc(F)cc4)CC3)c2)c1OC | 14 | 61 | -11 | -44 | 34 | 51 | 50* | 33* | -12
COc1ccc(N(CC(=O)NCc2ccc(F)cc2)C(=O)CCC(=O)Nc2ccccn2)cc1 | -29 | 3 | -10 | -8 | 6 | 69* | 16 | 22 | -26
COc1ccc(S(=O)(=O)N2CCN(Cc3cccc(OC)c3)CC2)cc1 | 16 | -9 | -5 | 10 | 3 | 62* | 23 | -3 | 8
CC(=O)Oc1ccc2c(c1)OC(c1ccccc1)CC21CC(C)(C)NC(=S)N1 (stereo not given) | -8 | 0 | 15 | -20 | -1 | 9 | . | . | .
CC(=O)c1ccc(NC(=S)N2CCN(C(=S)Nc3ccc(C(C)=O)cc3)C(C)C2)cc1 (stereo not given) | 6 | 1 | -4 | 4 | 16 | 58* | 9 | 31* | -10
Cc1ccc(CNC(=O)CN(c2ccc(C)cc2)S(=O)(=O)c2c(C)n[nH]c2C)cc1 | 3 | 8 | 15 | -5 | -9 | 57* | 26 | 9 | 37*
CCn1c2nc(SCCN3CCOCC3)nnc2c2cc(C)cc(C)c21 | -12 | 3 | 3 | 13 | 16 | 10 | . | . | .
Cc1cc(C)n2cc(COc3ccc4ccccc4c3)nc2n1 | -106 | -1 | -1 | -182 | -218 | -125 | . | . | .
COc1ccc(C2C3=C(CC(C)(C)CC3=O)Nc3c2c(=O)n(C)c(=O)n3C)cc1OC (stereo not given) | -2 | -6 | -16 | 8 | -7 | 58* | 13 | 29* | 11
O=C(CN1C(=O)c2ccc([N+](=O)[O-])cc2C1=O)Nc1cc(S(=O)(=O)N2CCOCC2)ccc1Cl | -4 | 0 | -1 | 23 | 12 | -4 | . | . | .
O=C(Cn1ccc(C(F)(F)F)n1)N/N=C/c1ccc2c(c1)OCO2 | -32 | -11 | -1 | -16 | 8 | 58* | 9 | 21 | -68
CS(=O)(=O)N1CCN(C(=O)c2cc(-c3cccnc3)nc3ccc(Cl)cc23)CC1 | -2 | -4 | -4 | 17 | -3 | -1 | . | . | .
CCO[C@H]1OC(C(=O)N2CCOCC2)=C[C@@H](C2CC2)[C@@H]1CCCO | 9 | 0 | -16 | -7 | -17 | 99* | 26 | -5 | 0
CN(Cc1ccc(OC(F)F)cc1)C(=O)c1cccc(S(=O)(=O)N2CCN(Cc3ccccc3)CC2)c1 | . | . | . | . | . | 58* | 58* | 22 | 3
Cc1c(C(=O)O)sc2nc(C)n(C)c(=O)c12 | -12 | -4 | 2 | -5 | -28 | 96* | 27 | 21 | 17
Cc1cccnc1CN1CCN(C(=O)c2cc(COc3ccc4ncccc4c3)on2)CC1 | 26 | 100* | 12 | -47 | 38 | 62* | 66* | 27* | 27*
Cc1ccc(CN2CCC(CNS(=O)(=O)c3ccc(-c4ccc(=O)[nH]n4)s3)CC2)cc1 | -1 | 2 | -5 | 11 | 4 | 60* | 21 | 12 | 12
CN(CC(=O)Nc1ccc(F)cc1)C(=O)COC(=O)c1cc(Br)c(Br)s1 | . | . | . | . | . | 65* | 9 | -13 | -6
CC1(C)CC(N2CCN(Cc3ccccc3)CC2)=CC(=[N+]2CCCCC2)C1 | 47 | 109* | -3 | -15 | 36 | 79* | 85* | 34* | 39*
CCOc1ccc(-n2c(-c3ccc(Cl)cc3)c[n+]3c2SCC3)cc1 | 24 | 73 | -16 | -14 | 3 | 78* | 74* | 30* | 4
SMILES | Jurkat NFkB inh | Beta apoptosis | CSC inhib | 697 NFkB inh | Mdm2-MdmX inh | Gli-Sufu antag | Gli antag conf | SufuKO cytotox | Wnt3a cs
CNc1ccccc(-c2ccc3ccccc3n2)c1=O | -7 | -5 | 9 | -62 | -8 | 54 | -76 | 19 | -32
Cc1ccc(NC(=O)CN2CCOCC2)cc1C | 2 | 0 | -14 | 2 | 15 | -30 | . | . | .
O=C(Cn1cnc2ccccc21)OCC(=O)N1CCCCC1 | -1 | -1 | -13 | -10 | -25 | -2 | . | . | .
COc1nnc(-c2ccc(N3CCCCC3)c(N)c2)c2ccccc12 | -13 | -2 | 0 | -59 | 2 | 53 | 59* | 19 | -36
N/C(=N\OC(=O)Oc1ccccc1)c1cccc([N+](=O)[O-])c1 | -11 | 1 | 6 | -3 | 25 | 1 | . | . | .
CCCCN1C(=O)C(=Nc2cccc3cnccc23)c2ccccc21 | 16 | -2 | 11 | -5 | 9 | 0 | . | . | .
CN(C(=O)Cn1cc(C(F)(F)F)cc(Cl)c1=O)C1CCS(=O)(=O)C1 (stereo not given) | -12 | 0 | -10 | 2 | 4 | -10 | . | . | .
Cc1ccc(Cl)cc1N1CCN(C(=O)CSc2nnc3n2C(C)(C)Cc2ccccc2-3)CC1 | 29 | 94* | 41 | -5 | 47 | 61* | 60* | 20 | 8
CCOC(=O)C(C)N1CC(=O)N(c2ccccc2)C1=O (stereo not given) | . | -1 | -6 | . | . | 2 | . | . | .
COc1ccc(Cc2n[nH]c(=S)o2)cc1 | 2 | -4 | -6 | 17 | 6 | 55 | 19 | 1 | -4
CCC/C=N/Nc1nc2ccccc2s1 | -95 | 3 | -7 | -92 | -66 | -69 | . | . | .
Cc1ccc(S(=O)(=O)NC(C)C(=O)OCC(=O)N(C)c2ccccc2)cc1 (stereo not given) | 6 | -2 | -13 | 31 | -7 | 8 | . | . | .
CCn1cc(CN2CCC(n3nccc3NC(=O)CCOc3ccccc3)CC2)cn1 | -4 | 3 | 7 | -26 | -11 | 13 | . | . | .
CCc1nc2ccccc2c(NC(=O)CN2CCC(C)CC2)c1C | 2 | -5 | -6 | -21 | 2 | 51 | 18 | 8 | -3
CCOC(=O)C1CCCN(CC(O)COC(c2ccccc2)c2ccccc2)C1 (stereo not given) | -8 | -2 | -9 | 15 | 11 | 70* | 9 | 11 | -32

High-throughput results from PubChem BioAssay.
